# From PubChem BioAssay (Tox21)
# Where “and” joins values, the source holds several entries; their conditions need not be identical. Identical values can stand only once. Inconclusive results are not listed. Where a call stands in place of a potency, no number is given. Calls of active or inactive are those of the source. Unless noted, the call rests on the fitted dose curve; in most records, active means well fitted curve in the direction sought with a large enough effect in the repeat runs; inconclusive means weak or mixed curves; inactive means no such curve, though single readings can be large; an effect the other way counts as inactive or inconclusive.
# Experiments:
# [1] = qHTS assay to identify small molecule antagonists of the vitamin D receptor (VDR) signaling pathway - cell viability counter screen (AID 743225); further: nearly all actives have a fitted effect of over 50% in size; further: potency means the concentration at half of the fitted maximal effect
# Outline: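 In this counter screen, VDR-bla HEK 293T cells receive test compound plus 3 nM final calcitriol for 16 h at 37C. Room-temperature steps of 2 h with the beta-lactamase substrate, then 30 min with CellTiter-Glo, precede the luminescence read.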
# [2] = qHTS assay to identify small molecule agonists of the NFkB signaling pathway - cell viability counter screen (AID 1159515; calls by dose curve; further: nearly all actives have a fitted effect of over 55% in size; further: potency means the concentration at half of the fitted maximal effect)
# Outline: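 Counter screen run alongside the NFkB-bla agonist assay: ME-180 reporter cells exposed to compounds for 5 hr, then lysed with CellTiter-Glo in the same wells. Luminescence, read after 30 min, reflects viable cells.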
# [3] = qHTS assay to identify small molecule agonists of the endoplasmic reticulum stress response signaling pathway - cell viability counter screen (AID 1159517; calls by dose curve; further: nearly all actives have a fitted effect of over 50% in size; further: potency means the concentration at half of the fitted maximal effect)
# Outline: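 In parallel with the ESRE reporter read, cytotoxicity was scored by CellTiter-Glo luminescence (30 min, room temperature) on HeLa ESRE-bla cells dosed for 5 hr.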
# [4] = qHTS assay to identify small molecule antagonists of the retinoid-related orphan receptor gamma (ROR-gamma) signaling pathway - cell viability counter screen (AID 1159520); further: nearly all actives have a fitted effect of over 50% in size; further: potency means the concentration at half of the fitted maximal effect
# Outline: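 Tet-on ROR gamma CHO cells were given compounds for 2 hr, then doxycycline hyclate at 1 uM final, and incubated 16 hr at 37 C. Viability was measured as ATP content by CellTiter-Glo luminescence.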
# [5] = molecular target: Retinoic acid receptor RXR-alpha (Homo sapiens) (UniProt P19793); assay: qHTS assay to identify small molecule agonists of the RXR signaling pathway (AID 1159527; calls by dose curve; further: nearly all actives have a fitted effect of over 35% in size)
# Chain of Retinoic acid receptor RXR-alpha (Homo sapiens) (P19793 whole entry, looked up): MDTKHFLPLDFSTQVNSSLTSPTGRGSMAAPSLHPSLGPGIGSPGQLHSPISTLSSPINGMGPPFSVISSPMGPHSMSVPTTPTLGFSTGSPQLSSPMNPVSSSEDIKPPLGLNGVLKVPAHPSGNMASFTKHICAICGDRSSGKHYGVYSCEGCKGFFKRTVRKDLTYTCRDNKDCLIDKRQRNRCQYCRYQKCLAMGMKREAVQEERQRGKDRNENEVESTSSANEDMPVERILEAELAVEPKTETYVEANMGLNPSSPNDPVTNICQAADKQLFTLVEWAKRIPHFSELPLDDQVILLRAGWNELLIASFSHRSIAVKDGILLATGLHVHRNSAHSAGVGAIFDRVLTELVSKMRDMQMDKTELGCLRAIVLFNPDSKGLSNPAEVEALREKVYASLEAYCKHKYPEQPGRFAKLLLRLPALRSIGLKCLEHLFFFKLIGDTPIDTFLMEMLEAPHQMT
# Outline: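 Fluorescence ratio readout (460 vs 530 nm) from GeneBLAzer RXR-alpha HEK 293T cells after 16 hr compound treatment; cells seeded 5 hr beforehand in low-serum, charcoal-stripped medium.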
# [6] = qHTS assay to identify small molecule agonists of the RXR signaling pathway - cell viability counter screen (AID 1159529); further: nearly all actives have a fitted effect of over 50% in size; further: potency means the concentration at half of the fitted maximal effect
# Outline: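 Viability read-out for the RXR-alpha agonist qHTS: luminescent CellTiter-Glo signal after 30 min at RT. HEK 293T bla reporter cells, 2% charcoal-stripped FBS, 16 hr compound incubation; tetraoctyl ammonium bromide as cytotoxic control.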
# [7] = qHTS assay to identify small molecule antagonists of the retinoid acid receptor (RAR) signaling pathway - cell viability counter screen (AID 1159551); further: nearly all actives have a fitted effect of over 35% in size; further: potency means the concentration at half of the fitted maximal effect
# Outline: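 Measured by luminescent ATP detection, viability reflects C3RL4 cells treated 6 h at 37 C with test chemicals in the presence of 1 uM (final) retinol.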
# [8] = qHTS assay to identify small molecule antagonists of the retinoic acid receptor (RAR) signaling pathway (AID 1159552; further: nearly all actives have a fitted effect of over 50% in size; further: potency means the concentration at half of the fitted maximal effect)
# Outline: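 Using a RARE-driven luciferase construct in C3RL4 cells, retinol at 1 uM final provided the agonist stimulus while compounds were co-applied. After 6 hours at 37 C, luminescence was recorded to flag inhibitors of retinol signaling.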
# [9] = qHTS assay to identify small molecule agonists of the retinoic acid receptor (RAR) signaling pathway (AID 1159553); further: potency means the concentration at half of the fitted maximal effect
# Outline: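 6 hr compound exposure (DMSO vehicle) of overnight-plated C3RL4 RARE-luc cells at 37 C; luminescence quantified after 30 min RT with luciferase reagent.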
# [10] = qHTS assay to identify small molecule antagonists of the estrogen related receptor (ERR) signaling pathway from Tox21 library - cell viability counter screen (AID 1224834); further: nearly all actives have a fitted effect of over 30% in size; further: potency means the concentration at half of the fitted maximal effect
# Outline: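 Seeded ERR cells were rested 6 h at 37 C/5% CO2 before compounds, positive and negative controls or DMSO were added. Incubation continued for 17.5 h, and viability was then quantified by CellTiter-Fluor fluorescence.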
# [11] = qHTS assay to identify small molecule antagonists of the estrogen related receptor (ERR) signaling pathway - cell viability counter screen (AID 1224818); further: series mostly up to about 46 µM
# Outline: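 Compounds dissolved in DMSO were applied to ERR cells seeded at 2,000 per well 6 h earlier. Cell viability followed 17.5 h later via 30-min CellTiter-Fluor fluorescence.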
# [12] = qHTS assay to identify small molecule agonists of the estrogen related receptor (ERR) signaling pathway (AID 1224820)
# Outline: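 After 6 h plating (2,000 cells/well) and 18 h compound treatment at 37 C, ERR cells were lysed with One-Glo and luminescence read after 30 min at room temperature.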
# [13] = tested on: estrogen-related receptor alpha (ERRalpha) with PGC-1alpha coactivator, human; assay: qHTS assay to identify small molecule antagonists of the estrogen related receptor signaling pathway with the pleiotropic PPARgamma coactivator (PGC) (AID 1224821; calls by dose curve; further: nearly all actives have a fitted effect of over 50% in size; further: potency means the concentration at half of the fitted maximal effect)
# Outline: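 Luminescence from One-Glo luciferase reagent (30 min, room temperature) measured after 18 h compound treatment at 37 °C. Cells carry the PGC/ERR reporter and were seeded 6 h prior to dosing.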
# [14] = qHTS assay to identify small molecule agonists of the estrogen related receptor signaling pathway with the pleiotropic PPARgamma coactivator (PGC) (AID 1224823)
# Outline: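 Luminescence from One-Glo reagent (30 min, room temperature) was read after 18 h compound treatment at 37 C of PGC/ERR cells plated 6 h beforehand; compounds delivered in DMSO by pin tool.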
# [15] = molecular target: Nuclear receptor ROR-gamma (Homo sapiens) (UniProt P51449); assay: qHTS assay to identify small molecule antagonists of the retinoid-related orphan receptor gamma (ROR-gamma) signaling pathway (AID 1159521; further: nearly all actives have a fitted effect of over 50% in size; further: potency means the concentration at half of the fitted maximal effect)
# Outline: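 Screening format: cell-based luciferase reporter in CHO cells with doxycycline-inducible RORγ. Compound pre-exposure lasts 2 h, doxycycline is 1 uM final, induction runs 16 h at 37 C, and ONE-Glo luminescence is read.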
# [16] = qHTS assay to identify small molecule agonists of the AP-1 signaling pathway - cell viability counter screen (AID 1159525; calls by dose curve; further: nearly all actives have a fitted effect of over 55% in size; further: potency means the concentration at half of the fitted maximal effect)
# Outline: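 Same-well cytotoxicity counter screen of the Tox21 10K library in ME-180 cells. The readout is ATP-dependent luminescence after 5 h compound treatment. Data are normalised to DMSO and tetra n-octyl ammonium bromide controls.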
# [17] = qHTS assay to identify small molecule agonists of the AP-1 signaling pathway (AID 1159526; calls by dose curve)
# [18] = qHTS assay to identify small molecule antagonists of the estrogen related receptor signaling pathway with the pleiotropic PPARgamma coactivator (PGC) cell viability counter screen (AID 1224822; further: series mostly up to about 46 µM)
# Outline: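 Counter screen for cell viability: PGC/ERR cells, 6 h pre-incubation after plating, 17.5 h compound exposure at 37 C, fluorescence from CellTiter-Fluor after 30 min.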
# [19] = qHTS assay to identify small molecule antagonists of the estrogen related receptor (ERR) signaling pathway (AID 1224819)
# Outline: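 Compounds dissolved in DMSO were pin-transferred onto ERR cells that had been plated 6 h earlier, and cells were then incubated 18 h at 37 C; signal was luciferase luminescence via One-Glo.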
structure (smiles),measurement,setting,value
Cc1onc(-c2ccccc2Cl)c1C(=O)N[C@@H]1C(=O)N2[C@@H]1SC(C)(C)[C@@H]2C(=O)O,Potency,[1],inactive
same,Potency,[2],inactive
same,Potency,[3],inactive
same,Potency,[4],inactive
same,Potency,[5],inactive
same,Potency,[6],inactive
same,Potency,[7],inactive
same,Potency,[8],inactive
same,Potency,[9],inactive
same,Potency,[10],inactive
CCN(CC)CCCC(C)Nc1c2ccc(Cl)cc2nc2ccc(OC)cc12 (centres undefined),Potency,[2],inactive
same,Potency,[3],inactive
same,Potency,[4],inactive
same,Potency,[7],inactive
same,Potency,[11],inactive
same,outcome,[12],inactive
same,Potency,[13],16.8 µM (active)
same,outcome,[14],inactive
O=C1c2c(O)ccc(Nc3ccc(CCO)cc3)c2C(=O)c2c([N+](=O)[O-])ccc(O)c21,Potency,[2],inactive
same,Potency,[3],inactive
same,Potency,[15],inactive
same,Potency,[16],inactive
same,Potency,[8],inactive
same,Potency,[10],38.6 µM (active)
O=C(Oc1ccccc1)c1ccccc1C(=O)Oc1ccccc1,Potency,[1],inactive
same,Potency,[2],inactive
same,Potency,[3],inactive
same,Potency,[4],inactive
same,Potency,[17],inactive
same,Potency,[6],inactive
same,Potency,[7],inactive
same,Potency,[9],inactive
O=C(O)c1c(Cl)cccc1Cl,Potency,[1],inactive
same,Potency,[2],inactive
same,Potency,[3],inactive
same,Potency,[15],inactive
same,Potency,[16],inactive
same,Potency,[17],inactive
same,Potency,[5],inactive
same,Potency,[6],inactive
same,Potency,[7],inactive
same,Potency,[8],inactive
same,Potency,[9],inactive
same,Potency,[10],inactive
CC(C)C(C)(C)C(C)(C)C(C)(C)S,Potency,[2],inactive
same,Potency,[3],inactive
same,Potency,[4],inactive
same,Potency,[6],inactive
same,Potency,[7],inactive
same,Potency,[11],inactive
same,Potency,[18],inactive
same,Potency,[10],inactive
NC(=O)N1C(=O)C(C(=O)c2cc(Cl)cs2)c2cc(F)c(Cl)cc21 (centres undefined),Potency,[1],13.8 µM (active)
same,Potency,[2],inactive
same,Potency,[3],inactive
same,Potency,[15],19.3 µM (active)
same,Potency,[16],inactive
same,Potency,[6],49 µM (active)
same,Potency,[7],inactive
same,Potency,[8],inactive
same,Potency,[10],27.3 µM (active)
Fc1ccc([C@@H]2CCNC[C@H]2COc2ccc3c(c2)OCO3)cc1,Potency,[2],inactive
same,Potency,[3],inactive
same,Potency,[4],inactive
same,Potency,[6],inactive
same,Potency,[7],inactive
same,Potency,[9],inactive
CO[Si](CCCNc1ccccc1)(OC)OC,Potency,[2],inactive
same,Potency,[3],inactive
same,Potency,[15],inactive
same,Potency,[16],inactive
same,Potency,[5],inactive
same,Potency,[6],inactive
same,Potency,[7],inactive
same,Potency,[8],inactive
same,Potency,[9],inactive
same,Potency,[10],inactive
NNc1nc(-c2ccccc2)cs1,Potency,[2],inactive
same,Potency,[3],inactive
same,Potency,[15],inactive
same,Potency,[16],inactive
same,Potency,[5],inactive
same,Potency,[7],inactive
same,Potency,[8],inactive
same,Potency,[9],70.5 µM (active)
same,Potency,[10],7.05 µM (active)
CCCN(CCC)C(=O)C(CCC(=O)OCCCN1CCN(CCOC(=O)Cc2c(C)n(C(=O)c3ccc(Cl)cc3)c3ccc(OC)cc23)CC1)NC(=O)c1ccccc1 (centres undefined),Potency,[1],26.8 µM (active)
same,Potency,[2],21.3 µM (active)
same,Potency,[3],inactive
same,Potency,[4],inactive
same,Potency,[16],inactive
same,Potency,[7],inactive
same,Potency,[9],inactive
same,Potency,[10],23.7 µM (active)
COc1c(C)c2c(c(O)c1C/C=C(\C)CCC(=O)O)C(=O)OC2,Potency,[2],inactive
same,Potency,[3],16.9 µM (active)
same,Potency,[15],0.133 µM (active)
same,Potency,[16],inactive
same,Potency,[17],inactive
same,Potency,[7],inactive
same,Potency,[8],inactive
same,Potency,[9],inactive
OC1(c2ccc(Cl)c(C(F)(F)F)c2)CCN(CCCC(c2ccc(F)cc2)c2ccc(F)cc2)CC1,Potency,[1],10.7 µM (active)
same,Potency,[2],12 µM (active)
same,Potency,[3],8.49 µM (active)
same,Potency,[4],9.44 µM (active)
same,Potency,[16],9.52 µM (active)
same,Potency,[8],26.6 µM (active)
C=CC(=O)OCC(CO)(COC(=O)C=C)COC(=O)C=C,Potency,[1],13.9 µM (active) and 15.5 µM (active)
same,Potency,[2],inactive
same,Potency,[3],21.9 µM (active)
same,Potency,[15],2.44 µM (active) and 6.86 µM (active)
same,Potency,[16],49.1 µM (active) and 49 µM (active)
same,Potency,[6],13.9 µM (active) and 12.3 µM (active)
same,Potency,[7],61.3 µM (active)
CCCCCCCCOc1ccccc1C(=O)Nc1ccc(C(=O)OCC[N+](C)(CC)CC)cc1,Potency,[2],12 µM (active)
same,Potency,[3],inactive
same,Potency,[15],inactive
same,Potency,[16],26.8 µM (active)
same,Potency,[6],10.7 µM (active)
same,Potency,[9],inactive
Nc1c2ccccc2nc2ccccc12,Potency,[2],inactive
same,Potency,[3],inactive
same,Potency,[15],inactive
same,Potency,[16],inactive
same,Potency,[17],inactive
CC(C)n1nc(-c2cc3cc(O)ccc3[nH]2)c2c(N)ncnc21,Potency,[1],inactive
same,Potency,[2],inactive
same,Potency,[3],9.52 µM (active)
same,Potency,[4],2.98 µM (active)
same,Potency,[17],inactive
same,Potency,[10],1.33 µM (active)
Oc1ccc(N=Nc2ccccc2)cc1,Potency,[2],inactive
same,Potency,[3],inactive
same,Potency,[15],inactive
same,Potency,[16],inactive
same,Potency,[7],inactive
same,Potency,[8],inactive
same,Potency,[9],2.47 µM (active)
same,Potency,[10],49.2 µM (active)
Cc1cccc(N(C)C(=S)Oc2ccc3c(c2)C2CCC3C2)c1 (centres undefined),Potency,[1],inactive
same,Potency,[2],inactive
same,Potency,[3],inactive
same,Potency,[4],inactive
same,Potency,[16],inactive
same,Potency,[7],inactive
same,Potency,[8],inactive
same,Potency,[10],inactive
CCN(CCC#N)c1ccc(N=Nc2c(Cl)cc([N+](=O)[O-])cc2Cl)cc1,Potency,[2],inactive
same,Potency,[3],inactive
same,Potency,[4],inactive
same,Potency,[16],inactive
same,Potency,[7],inactive
same,Potency,[8],inactive
same,Potency,[10],15.4 µM (active)
O=C(c1ccc(F)cc1)C1CCN(CCn2c(=O)[nH]c3ccccc3c2=O)CC1,Potency,[2],inactive
same,Potency,[3],inactive
same,Potency,[4],inactive
same,Potency,[17],inactive
same,Potency,[6],inactive
same,Potency,[7],inactive
same,Potency,[8],inactive
same,Potency,[9],inactive
same,Potency,[11],inactive
same,Potency,[19],inactive
same,outcome,[12],inactive
same,Potency,[13],inactive
same,Potency,[18],inactive
same,outcome,[14],inactive
